The target in one test is Albumin (Bos taurus) (UniProt P02769). Nature of the test: compounds binding labelled BSA control protein – biochemical, small-molecule microarray, Alexa647 label, 635/667 nm fluorescence, artefact control for SMM control protein annotation, profiling panel (AID 1118).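 Also: score merges 667 nm emission intensity and signal-to-noise per printed compound spot.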 As to conditions: BSA-A647 binding, fluorescence 635 nm, higher = more signal.
Test [1] in a line: probe aXIP binding to arrayed compounds – biochemical, NeuroSMM set, 635/667 nm fluorescence, primary screen (AID 1119).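 Also: probe is the protein aXip251-270 applied at 1 µg/mL to compound-printed slides; binding of probe to printed compounds measured as 667 nm fluorescence plus signal to noise.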 As to conditions: small-molecule microarray, higher = more signal, called active from +8 up or from −8 down.
The nature of test [2]: probe aNOTCH3 binding on compound microarray – biochemical, small-molecule microarray, 635/667 nm fluorescence, primary screen (AID 1120).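 Also: probe is a biotin-tagged antibody raised against NOTCH3 rather than NOTCH3 protein; score merges spot fluorescence near 667 nm with spot signal to noise.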 Conditions: higher = more signal.
Test [3] in a line: probe aNOTCH2 binding on compound microarray – biochemical, small-molecule microarray, 635/667 nm fluorescence, primary screen (AID 1121).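 Also: score merges feature fluorescence read at 667 nm with its signal to noise.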 Conditions: higher = more signal.
Test [4] addresses Carbonic anhydrase 2 (Homo sapiens) (UniProt P00918). Nature of the test: compounds binding carbonic anhydrase 2 – biochemical, small-molecule microarray, Alexa647-labelled CAII, profiling panel (AID 1122). As to conditions: CAII-A647 binding fluorescence, higher = more signal.
Test [5] can be described thus: COS7 lysate on small-molecule microarray, probe aHis, 635 nm (AID 1123).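 Also: z-score combines 667nm fluorescence intensity with signal-to-noise per printed compound spot.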 As to conditions: COS7 cell lysate, fluorescence, higher = more signal.
Test [6] can be described thus: probe aLAP1 signal on lysate-treated microarray – cell lysate, small-molecule microarray, COS7 lysate, primary screen (AID 1124).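 Also: lysate comes from COS7 cells expressing LAP1 and is applied at 0.3 µg/mL; score merges spot fluorescence near 667 nm with signal-to-noise over triplicate slides.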 Conditions: probe aLAP1, fluorescence, higher = more signal.
For the next test, the system named is Sam68 (KHDRBS1). In words: compounds binding KHDRBS1 protein – biochemical, small-molecule microarray, 635 nm fluorescence, primary screen (AID 1125).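 Also: score merges 667 nm channel intensity with signal to noise over triplicate slides.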 Conditions: higher = more signal.
For test [7], the system named is Chordin-like protein 2 (CHRDL2). In words: compounds binding chordin-like 2 – biochemical, small-molecule microarray, 635 nm fluorescence, primary screen (AID 1126).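 Also: printed compound slides probed with Chrdl2 protein at 4 µg/mL for 1 h at 4 C; score merges 667 nm emission intensity with signal to noise over three replicate slides.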 As to conditions: fluorescence 635 nm, higher = more signal.
Test [8] deals with Concanavalin-A (Canavalia ensiformis) (UniProt P02866). Nature of the test: compounds binding concanavalin A lectin – biochemical, small-molecule microarray, Alexa647 label, 635 nm, artefact control for SMM control protein annotation, primary screen (AID 1127).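 Also: z combines 667 nm emission intensity with signal-to-noise across three replicate slides.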 As to conditions: ConA-A647 binding fluorescence, higher = more signal.

The values that follow come from PubChem BioAssay.

The source made the active and inactive calls.

Albumin (Bos taurus), sequence (P02769 whole entry, looked up): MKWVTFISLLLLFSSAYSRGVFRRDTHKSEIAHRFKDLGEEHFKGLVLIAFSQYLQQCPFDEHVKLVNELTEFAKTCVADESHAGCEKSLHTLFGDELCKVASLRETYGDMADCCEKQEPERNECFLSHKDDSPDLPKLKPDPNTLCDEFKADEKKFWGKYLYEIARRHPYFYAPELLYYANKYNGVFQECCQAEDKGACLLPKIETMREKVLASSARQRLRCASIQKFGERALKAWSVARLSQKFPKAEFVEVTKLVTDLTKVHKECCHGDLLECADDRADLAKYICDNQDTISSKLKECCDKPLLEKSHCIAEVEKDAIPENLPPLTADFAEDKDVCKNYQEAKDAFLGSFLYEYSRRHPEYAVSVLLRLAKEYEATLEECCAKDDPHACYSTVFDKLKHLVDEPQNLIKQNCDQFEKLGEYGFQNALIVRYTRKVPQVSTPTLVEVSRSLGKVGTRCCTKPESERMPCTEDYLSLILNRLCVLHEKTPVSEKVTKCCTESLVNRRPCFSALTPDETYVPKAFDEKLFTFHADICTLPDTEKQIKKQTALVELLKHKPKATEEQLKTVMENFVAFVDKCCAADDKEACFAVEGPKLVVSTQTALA
Concanavalin-A (Canavalia ensiformis), sequence (P02866 whole entry, looked up): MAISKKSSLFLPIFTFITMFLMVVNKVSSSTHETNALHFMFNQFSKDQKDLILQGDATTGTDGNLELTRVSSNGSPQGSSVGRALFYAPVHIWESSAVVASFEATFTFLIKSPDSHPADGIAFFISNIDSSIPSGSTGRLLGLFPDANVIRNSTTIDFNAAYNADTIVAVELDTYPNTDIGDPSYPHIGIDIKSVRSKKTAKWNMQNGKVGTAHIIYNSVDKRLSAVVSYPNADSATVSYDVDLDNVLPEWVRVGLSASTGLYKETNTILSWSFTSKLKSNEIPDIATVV

`CON=C(C)CCC(=O)OC[C@H]1O[C@H](c2ccccc2)C=C[C@@H]1Oc1ccc(OC)cc1`: the composite z-score with Albumin (Bos taurus) was 0.443; in [2] it was -0.0687; in test [3], -0.146; in [4], -0.185; in test [5], -0.0845; in test [6] it was 0.2. Besides, the composite z-score was -0.209 in the test with Sam68 (KHDRBS1), 0.406 in [7] and 0.0078 in [8]. Besides, the composite Z-score in test [1] is -0.222 (inactive).

Regarding `COc1ccc(COC(=O)NN=C2C[C@@H](O)[C@@H](O)[C@@H]3[C@@H]4C(=O)N(c5cccc(Oc6ccccc6)c5)C(=O)[C@@H]4CC[C@@H]23)cc1`, the composite z-score in the test with Albumin (Bos taurus) was 0.267; in test [2], 0.123; in test [3], -0.149; in test [4], 0.0806; in [5], 0.303; in test [6] it was -0.116. Also, the results for the composite z-score (with Sam68 (KHDRBS1); in test [7]; in [8]) were -0.456, -0.424 and -0.337, respectively. For the same compound, the composite Z-score in [1] is 0.807 (inactive).

Regarding `CC(CCC(=O)OC[C@H]1O[C@H](C#Cc2ccccc2)C=C[C@@H]1Oc1ccc(C)cc1)=NO[C@H](C)c1cn([C@H](CO)Cc2ccccc2)nn1`, the composite z-score is 0.276 with Albumin (Bos taurus); -0.0847 in test [2]; -0.0966 in [3]; -0.0419 in [4]; 0.757 in [5]; 0.0395 in test [6]. For the same compound, the composite z-score in the test with Sam68 (KHDRBS1) is 1.12; in test [7], 0.569; in [8], 0.79. In addition, in [1], the composite Z-score was 0.392 (inactive).

As to `O=C1C[C@@H](O)[C@@H](O)[C@@H]2[C@@H]3C(=O)N(C[C@@H]4CCCO4)C(=O)[C@@H]3CC[C@@H]12`, the composite z-score was -0.0039 with Albumin (Bos taurus); 0.0547 in test [2]; -0.111 in [3]; -0.0061 in [4]; 0.725 in [5]; 0.181 in test [6]. The figures for the composite z-score (with Sam68 (KHDRBS1); in test [7]; in test [8]) were 0.666, 0.348 and 0.852, respectively. For the same compound, the composite Z-score in test [1] was -0.286 (inactive).

As to `Cc1ccc(S(=O)(=O)N[C@H]2COC(=O)CC=C[C@@H](C)COC(=O)CC=C[C@@H]2C)cc1`, the composite z-score in the test with Albumin (Bos taurus) is -1.17; in test [2], -0.163; in test [3], -0.186; in [4], -0.41; in test [5], -0.688; in test [6], -0.209. Besides, the composite z-score was 0.393 in the test on Sam68 (KHDRBS1), 1.23 in [7] and -0.351 in test [8]. The composite Z-score in [1] is -0.821 (inactive).

As to `COCOc1ccc(Br)cc1C(=O)[C@@H]1O[C@H]1c1cccc(OC)c1`, the composite z-score in the test with Albumin (Bos taurus) is 0.591; in test [2], -0.122; in [3], -0.108; in test [4] it was 0.041; in test [5], 0.696; in test [6], 0.0365. For the same compound, the results for the composite z-score (with Sam68 (KHDRBS1); in test [7]; in test [8]) were -0.395, 0.589 and -1.26, respectively. For the same compound, the composite Z-score in [1] is 0.374 (inactive).

For the compound `CCOC(=O)[C@H](Cc1ccccc1)NC(=O)CCC1CC(OC(=O)NCc2cccc3ccccc23)CC2(CCCC(COC(=O)NCc3cccc(C(F)(F)F)c3)O2)O1` (stereo not given in full), the composite z-score with Albumin (Bos taurus) is 0.331; in test [2], -0.124; in test [3] it was -0.14; in test [4], 0.138; in test [5] it was 0.345; in test [6], 0.131. Also, the composite z-score in the test with Sam68 (KHDRBS1) is 0.462; in [7], -0.0424; in [8], 0.187. Further, in [1], the composite Z-score was 0.0898 (inactive).

For `C[C@@H](c1ccccc1)N1C(=O)[C@H]2[C@H]3[C@H](O)[C@H](O)CC(=O)[C@H]3CC[C@H]2C1=O`, the composite z-score with Albumin (Bos taurus) is 0.587; in test [2], -0.367; in test [3], -0.226; in test [4], -0.125; in [5], 0.241; in [6] it was 0.567. The composite z-score amounted to 0.626 in the test on Sam68 (KHDRBS1), 0.747 in test [7] and 0.336 in [8]. Besides, in [1], the composite Z-score was -0.0023 (inactive).

In the case of `CCOC(=O)[C@H](CC(C)C)NC(=O)CCC1CC(OC(=O)NCc2ccc3c(c2)OCO3)CC2(CCCC(COC(=O)NCC(c3ccccc3)c3ccccc3)O2)O1` (stereo not given in full), the composite z-score with Albumin (Bos taurus) was 0.23; in test [2], 0.0876; in [3], -0.147; in test [4], 0.538; in [5] it was 0.674; in [6], -0.144. Also, the values for the composite z-score (in the test with Sam68 (KHDRBS1); in test [7]; in test [8]) were 0.714, 0.0432 and 1.09, respectively. Moreover, in test [1], the composite Z-score is 0.142 (inactive).

In the case of `CCOC(=O)[C@H](CC(C)C)NC(=O)CCC1CC(OC(=O)NCc2ccc3c(c2)OCO3)CC2(CCCC(COC(=O)NCC3CCCCC3)O2)O1` (stereo not given in full), the composite z-score is 0.235 with Albumin (Bos taurus); 0.31 in test [2]; -0.207 in test [3]; 0.368 in [4]; 0.636 in test [5]; 0.244 in test [6]. The composite z-score was 1.32 with Sam68 (KHDRBS1), 0.567 in test [7] and 0.512 in [8]. Also, the composite Z-score in test [1] was 0.189 (inactive).

Turning to `CO[C@H]1COC(=O)CC=C[C@@H](C)[C@H](OC)COC(=O)[C@@H]2CCCN2C(=O)CC=C[C@@H]1C`, the composite z-score is -0.871 with Albumin (Bos taurus); -0.0077 in [2]; -0.107 in test [3]; -0.377 in test [4]; -0.339 in test [5]; -0.322 in test [6]. For the same compound, the composite z-score is 0.672 in the test with Sam68 (KHDRBS1), 1.32 in test [7] and -0.222 in test [8]. Moreover, in test [1], the composite Z-score was 0.668 (inactive).

Regarding `CO[C@H]1COC(=O)CC=C[C@@H](C)[C@H](OC)COC(=O)CCC[C@@H]1C`, the composite z-score was -0.913 in the test with Albumin (Bos taurus); -0.149 in test [2]; -0.118 in [3]; -0.601 in test [4]; 0.302 in test [5]; 0.923 in [6]. Also, the composite z-score in the test with Sam68 (KHDRBS1) is 0.0465; in test [7] it was 1.41; in test [8], -0.819. The composite Z-score in test [1] was 0.0032 (inactive).

On to `CC(C)CON=C1C[C@@H](O)[C@@H](O)[C@@H]2[C@@H]3C(=O)N(C(C)(C)C)C(=O)[C@@H]3CC[C@H]12`, for which the composite z-score is -0.135 with Albumin (Bos taurus); 0.0039 in test [2]; -0.124 in test [3]; 0.11 in test [4]; 1.36 in test [5]; 0.057 in test [6]. For the same compound, the composite z-score was 1.01 with Sam68 (KHDRBS1), 0.297 in test [7] and -1.23 in test [8]. In addition, the composite Z-score in test [1] was 0.3 (inactive).

For the compound `CC(C)CON=C1C[C@@H](O)[C@@H](O)[C@@H]2[C@@H]3C(=O)N(c4cccc(Oc5ccccc5)c4)C(=O)[C@@H]3CC[C@@H]12`, the composite z-score with Albumin (Bos taurus) was 0.621; in [2] it was -0.0377; in [3] it was -0.121; in test [4], 0.418; in test [5] it was 1.04; in [6], 0.118. For the same compound, the results for the composite z-score (with Sam68 (KHDRBS1); in test [7]; in [8]) were 1.17, 0.232 and 1.13, respectively. The composite Z-score in test [1] was 0.0388 (inactive).

With `C[n+]1ccc(-c2ccc(CO)cc2)cc1`, the composite z-score is -0.619 with Albumin (Bos taurus); -0.0377 in [2]; -0.157 in [3]; 0.68 in test [4]; -0.702 in test [5]; 0.372 in [6]. For the same compound, the composite z-score with Sam68 (KHDRBS1) is 0.364; in test [7], 1.54; in test [8] it was 1.11. In [1], the composite Z-score was 2.7 (inactive).

Turning to `CO[C@H]1COC(=O)[C@@H]2CCCN2C(=O)CC=C[C@@H](C)[C@H](OC)COC(=O)[C@@H](OCc2ccccc2)C=C[C@@H]1C`, the composite z-score with Albumin (Bos taurus) was -0.761; in test [2], 0.114; in test [3], -0.115; in test [4] it was -0.499; in test [5], -0.756; in test [6], -0.549. In addition, the composite z-score was -0.11 with Sam68 (KHDRBS1), 1.33 in test [7] and -0.4 in test [8]. For the same compound, the composite Z-score in [1] was -1.04 (inactive).
